The campaign covered roughly 310,000 compounds. About 14,000 (4.5%) showed an effect of 50% or more. The effect is printed as a negative number. Shown is part of a subset that was picked to be rich in strong results.
biological target: human ether-à-go-go-related gene (hERG) potassium channel (human, UniProt Q12809); experiment: primary screen, population patch clamp on CHO cells stably expressing hERG; higher = less effect of the substance
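Further: peak tail current of the secondary pulse compared with the same well before compound.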

human ether-à-go-go-related gene (hERG) potassium channel, sequence (Q12809 whole entry, looked up): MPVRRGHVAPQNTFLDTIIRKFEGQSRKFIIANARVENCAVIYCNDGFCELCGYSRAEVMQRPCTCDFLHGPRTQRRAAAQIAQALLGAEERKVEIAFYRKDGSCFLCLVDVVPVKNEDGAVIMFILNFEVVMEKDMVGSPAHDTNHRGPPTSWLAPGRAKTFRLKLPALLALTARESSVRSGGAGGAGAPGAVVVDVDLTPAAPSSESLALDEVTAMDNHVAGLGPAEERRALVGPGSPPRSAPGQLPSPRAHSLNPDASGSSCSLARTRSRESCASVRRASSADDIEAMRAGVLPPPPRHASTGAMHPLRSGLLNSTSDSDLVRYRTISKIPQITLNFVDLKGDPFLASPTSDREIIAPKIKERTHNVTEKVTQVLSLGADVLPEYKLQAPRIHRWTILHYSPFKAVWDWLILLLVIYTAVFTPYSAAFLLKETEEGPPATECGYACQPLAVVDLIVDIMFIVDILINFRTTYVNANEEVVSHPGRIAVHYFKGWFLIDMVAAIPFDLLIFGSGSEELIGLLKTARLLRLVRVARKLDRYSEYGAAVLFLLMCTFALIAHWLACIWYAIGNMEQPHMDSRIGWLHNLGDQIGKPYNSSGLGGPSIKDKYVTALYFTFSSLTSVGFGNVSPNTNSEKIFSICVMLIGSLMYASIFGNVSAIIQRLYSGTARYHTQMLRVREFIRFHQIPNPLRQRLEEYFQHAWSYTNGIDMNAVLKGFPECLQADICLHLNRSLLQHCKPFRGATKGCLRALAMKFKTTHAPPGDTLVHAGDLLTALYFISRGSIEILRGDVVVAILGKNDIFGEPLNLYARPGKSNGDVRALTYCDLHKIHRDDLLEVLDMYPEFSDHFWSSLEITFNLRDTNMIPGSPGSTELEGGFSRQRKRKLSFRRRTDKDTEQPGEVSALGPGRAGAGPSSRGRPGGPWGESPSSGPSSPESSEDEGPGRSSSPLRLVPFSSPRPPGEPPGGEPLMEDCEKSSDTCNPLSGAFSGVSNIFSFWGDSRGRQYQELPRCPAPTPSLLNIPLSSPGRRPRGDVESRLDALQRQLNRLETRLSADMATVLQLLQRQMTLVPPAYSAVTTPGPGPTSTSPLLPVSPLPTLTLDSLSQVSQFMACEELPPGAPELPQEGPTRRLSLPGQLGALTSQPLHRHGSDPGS

First: Cc1c(CCO)c(=O)n(C)n1C(=O)c1ccc(F)cc1
Second: CCn1c(SCC(=O)Nc2cccc(C)n2)nnc1-c1ccco1
The “hERG current change (%, negative = inhibition) at 10uM” value of the first is higher: 2.6% for the first, -50.9% for the second.

Compared with `CCCCCN(C(=O)CCC(=O)OCc1ccc(C(C)(C)C)cc1)c1c(N)n(CCCC)c(=O)[nH]c1=O`, `CCCCn1c(SCC(=O)NC(C)(C)C)nnc1-c1ccco1` is higher in “hERG current change (%, negative = inhibition) at 10uM” value: -8.09% for the first, -1.57% for the second.

Going from `CCN(Cc1ccccc1)C(=O)c1ccc(CS(=O)c2ccccc2C)o1` (stereo not shown) to `CC1(CCc2ccccc2)NC(=O)N(Cc2nnc(-c3ccccc3Br)o2)C1=O` (stereo not shown), the “hERG current change (%, negative = inhibition) at 10uM” value rises from -43.9% to -26%.

Compared with `C/C(=N\NC(=O)c1csc(C)c1C)c1ccc(Cl)s1`, `CC1N(C)c2cc(NC(=O)c3ccco3)ccc2C1(C)C` (stereo not shown) is lower in “hERG current change (%, negative = inhibition) at 10uM” value: -0.674% for the first, -13.9% for the second.

Compared with `C/C=C\C=C\C(=O)N1CC2(CC(c3cccc(NC(=O)CC(c4ccccc4)c4ccccc4)c3)=NO2)C[C@H]1C(N)=O` (stereo partly shown), `CC1CCCCN1C(=O)c1cccc(NC2=C(Cl)C(=O)N(Cc3ccccc3)C2=O)c1` (stereo not shown) is lower in “hERG current change (%, negative = inhibition) at 10uM” value: 0.883% for the first, -15.8% for the second.

First: O=C1C(Cl)=C(Nc2cccc(O)c2)C(=O)N1Cc1ccccc1
Second: CCOc1ccc(NC2=C(Cl)C(=O)N(Cc3ccccc3)C2=O)cc1
The “hERG current change (%, negative = inhibition) at 10uM” value of the first is lower: -62.4% for the first, -0.258% for the second.

Compared with `NC(C(=O)O)c1cc(=O)[nH]o1` (stereo not shown), `O=C(O)c1cccc(Nc2ncnc3ccc(Br)cc23)c1` is lower in “hERG current change (%, negative = inhibition) at 10uM” value: 13.4% for the first, -1.55% for the second.

First: CCn1c(SCC(=O)NC2CCCC2)nnc1-c1ccco1
Second: CCCCn1c(SCC(=O)NC2CCCC2)nnc1-c1ccco1
The “hERG current change (%, negative = inhibition) at 10uM” value of the first is higher: 14.8% for the first, -54.8% for the second.

Going from `COCCCn1c(SCC(=O)Nc2cccc(C)n2)nnc1-c1ccco1` to `COCCn1c(SCC(=O)Nc2cccc(C)n2)nnc1-c1ccco1`, the “hERG current change (%, negative = inhibition) at 10uM” value rises from -69.3% to -11.5%.

Compared with `CCC(=O)Nc1ccc(NC(=O)CSc2nnc(-c3ccco3)n2CC)cc1`, `CCn1c(SCC(=O)Nc2cc(C)on2)nnc1-c1ccco1` is lower in “hERG current change (%, negative = inhibition) at 10uM” value: 8.22% for the first, -4.87% for the second.

First: CCCCn1c(SCC(=O)Nc2cccc(C)n2)nnc1-c1ccco1
Second: CCCCn1c(SCC(=O)Nc2cc(C)on2)nnc1-c1ccco1
The “hERG current change (%, negative = inhibition) at 10uM” value of the first is lower: -76% for the first, -23.3% for the second.

First: CCCn1c(SCC(=O)NC2CCCCC2)nnc1-c1ccco1
Second: COCCn1c(SCC(=O)Nc2cc(C)on2)nnc1-c1ccco1
The “hERG current change (%, negative = inhibition) at 10uM” value of the first is lower: -20.3% for the first, -4.67% for the second.

Going from `COc1ccccc1CNS(=O)(=O)c1ccc(C)cc1` to `Cc1ccccc1N1CCN(S(=O)(=O)c2ccc3ccccc3c2)CC1`, the “hERG current change (%, negative = inhibition) at 10uM” value rises from 7.04% to 9.64%.

Compared with `CN(C)c1ccc(/C=C2\C(=N)N3N=C(CC(=O)N4CCCC4)SC3=NC2=O)cc1Br`, `Cc1nc2ncnn2c(N2CCN(S(=O)(=O)c3ccc(Br)cc3)CC2)c1C` is lower in “hERG current change (%, negative = inhibition) at 10uM” value: 4.09% for the first, -20.7% for the second.

First: COCc1cc(C)nc(N/N=C/c2ccc(Cl)c(Cl)c2)c1C#N
Second: CC(=O)Nc1ccc(S(=O)(=O)N2CCN(c3cc(C)nc4ncnn34)CC2)cc1
The “hERG current change (%, negative = inhibition) at 10uM” value of the first is higher: 12.4% for the first, -27.9% for the second.

First: CCN1CC2([N+](=O)[O-])CC=C(Cl)C([N+](=O)[O-])(C1)C2 (stereo not shown)
Second: CN1CCN(c2ccc([N+](=O)[O-])cc2NC(=O)c2ccco2)CC1
The “hERG current change (%, negative = inhibition) at 10uM” value of the first is higher: 13.9% for the first, -66.9% for the second.

First: Cc1cc(N2CCN(S(=O)(=O)c3ccc4ccccc4c3)CC2)n2ncnc2n1
Second: Cc1cc(N2CCN(S(=O)(=O)c3ccc(Br)cc3)CC2)n2ncnc2n1
The “hERG current change (%, negative = inhibition) at 10uM” value of the first is lower: -77.7% for the first, -76.9% for the second.

Going from `Cc1cc(N2CCN(S(=O)(=O)Cc3ccccc3)CC2)n2ncnc2n1` to `CN1CCN(c2ccc(C(F)(F)F)cc2NC(=O)c2ccco2)CC1`, the “hERG current change (%, negative = inhibition) at 10uM” value falls from -46.1% to -54.5%.

Compared with `CC1CN(C(=O)CSc2nnc(NC(=O)NC(C)(C)C)s2)CC(C)O1` (stereo not shown), `CC1N(C)c2cc(NC(=O)c3cccs3)c(P(=O)(Nc3ccc([N+](=O)[O-])cc3)N3CCOCC3)cc2C1(C)C` (stereo not shown) is lower in “hERG current change (%, negative = inhibition) at 10uM” value: 19% for the first, 12.2% for the second.

Compared with `CCOC(=O)C1CCN(C(=O)CN(c2ccc(OC)c(OC)c2)S(=O)(=O)c2ccccc2)CC1`, `COc1cc2ccccc2cc1C(=O)NCCCN1CCOCC1` is higher in “hERG current change (%, negative = inhibition) at 10uM” value: -14.7% for the first, -5.9% for the second.

Compared with `CCOc1ccc(S(=O)(=O)NCCC(=O)NCC(c2ccco2)N2CCCCC2)cc1` (stereo not shown), `O=C(Nc1cc([N+](=O)[O-])ccc1N1CCCC1)c1ccco1` is lower in “hERG current change (%, negative = inhibition) at 10uM” value: -17.7% for the first, -34.5% for the second.

First: O=C(Nc1cc(C(F)(F)F)ccc1N1CCOCC1)c1ccco1
Second: O=C(Nc1cc(C(F)(F)F)ccc1N1CCCCC1)c1ccco1
The “hERG current change (%, negative = inhibition) at 10uM” value of the first is lower: 6.93% for the first, 21.2% for the second.

Compared with `CCC(=O)Nc1cc(C(F)(F)F)ccc1N1CCOCC1`, `Cc1cc(C(=O)Nc2cc(C(F)(F)F)ccc2N2CCOCC2)no1` is higher in “hERG current change (%, negative = inhibition) at 10uM” value: 1.09% for the first, 5.97% for the second.

Going from `CCCCn1nc(C(=O)Nc2cc(C(F)(F)F)ccc2N2CCOCC2)ccc1=O` to `O=C(Nc1cc([N+](=O)[O-])ccc1N1CCOCC1)c1ccco1`, the “hERG current change (%, negative = inhibition) at 10uM” value rises from -83.7% to -25.6%.

Going from `CC1N(C)c2cc(NC(=O)c3ccco3)c(P(=O)(Nc3ccc([N+](=O)[O-])cc3)N3CCOCC3)cc2C1(C)C` (stereo not shown) to `C=CCn1c(N2CCN(c3ccc(OC)cc3)CC2)nc2c1c(=O)n(C)c(=O)n2C`, the “hERG current change (%, negative = inhibition) at 10uM” value rises from -56% to -32.1%.

Going from `O=S(=O)(N1CCOCC1)N1CCCN(S(=O)(=O)N2CCOCC2)CC1` to `Cc1nn(C(C)C(=O)Nc2sc3c(c2C#N)CCCC3)c(C)c1[N+](=O)[O-]` (stereo not shown), the “hERG current change (%, negative = inhibition) at 10uM” value rises from 5.76% to 12.1%.

First: O=C(/C=C/c1ccccc1Cl)NCCCn1ccnc1
Second: Cc1ccc(S(=O)(=O)c2c(C)nn(C(C)(C)C)c2OC(=O)C(C)(C)C)cc1
The “hERG current change (%, negative = inhibition) at 10uM” value of the first is lower: -17% for the first, 15.6% for the second.

`CCN(CC)c1nc(C)nc2c1sc(=S)n2C` was tested, and the “hERG current change (%, negative = inhibition) at 10uM” value was -1.82%.
